The text below walks through data of PubChem BioAssay.

Several values for one entry are separate records, joined by “and”; a condition that tells them apart may be missing. Identical values can stand only once. Where a structure was tested more than once in an assay, its records may differ in their call. Activity calls are given as the source filed them. Cut-off read from the data, not from the text of the source: active = fold change permeability below about 0.7 or above about 1.3; inactive = in between.

This test can be described thus: compounds altering in vitro BBB leakiness – cell-based, FITC-avidin fluorescence, HTS, primary screen (AID 1963498). Note: test concentration not given here. The following applies: brain endothelial barrier, actives lie on both sides.
As for `CC(C)N(CCC(C(N)=O)(c1ccccc1)c1ccccn1)C(C)C` (stereo unspecified), the fold change permeability is 0.9 (inactive) and 1.3 (active). To `CC[C@@]1(O)C(=O)OCc2c1cc1n(c2=O)Cc2cc3ccccc3nc2-1` belongs 1.4 (active). To `Clc1cnc(Oc2ccc(Oc3ncc(Cl)cc3Cl)cc2)c(Cl)c1` belongs 1.4 (active); to `C[N+](C)(C)CCOC(=O)CBr`, 1 (inactive); to `C[C@]12CCC3C(CC[C@H]4C[C@H](O)CC[C@]34C)C1CC[C@@H]2C(=O)CO` (stereo partly specified), 1.1 (inactive). To `CC(=O)c1c(O)c(C)c(O)c(Cc2c(O)c3c(c(C(=O)/C=C/c4ccccc4)c2O)OC(C)(C)C=C3)c1O` belongs 2 (active); to `CCCN1CCC[C@@H]2Cc3nc(N)ncc3C[C@H]21`, 1.1 (inactive); to `Clc1ccc(C(c2ccc(Cl)cc2)n2cc[n+](CC(OCc3ccc(Cl)cc3Cl)c3ccc(Cl)cc3Cl)c2)cc1` (stereo unspecified), 1.3 (active). With `Cn1cnc(CCN)c1`, the fold change permeability is 0.9 (inactive).

Regarding `CC(C)(C)c1cc(C(C)(C)C)c2c(c1)C(O)(C(F)(F)F)C(=O)O2` (stereo unspecified), the fold change permeability is 1.2 (inactive). The same measure for `COc1cc([C@@H]2c3cc4c(cc3[C@H](O)[C@H]3COC(=O)[C@H]23)OCO4)cc(OC)c1OC`: 1.2 (inactive). To `c1ccc2sc(C3(N4CCCCC4)CCCCC3)cc2c1` belongs 1 (inactive); to `CCCCCCCCCCCCCC(=O)O[C@@H]1[C@@H](C)[C@@]2(O)[C@@H](C=C(CO)C[C@]3(O)C(=O)C(C)=C[C@@H]23)[C@@H]2C(C)(C)[C@]12OC(C)=O`, 1.1 (inactive). As for `CCCC[N+]1(C)C2CC(OC(=O)[C@H](CO)c3ccccc3)CC1C1OC12` (stereo partly specified), the fold change permeability was 0.8 (inactive). `c1ccc(C[N+]23CN4CN(CN(C4)C2)C3)cc1`: the fold change permeability was 0.7 (active). The same measure for `CC(N)Cc1c[nH]c2ccc(OCc3cccs3)cc12` (stereo unspecified): 1.3 (active); for `N[C@@H]1C[C@H]1c1ccccc1`: 0.9 (inactive); for `CC(N)C(=O)OC(C)(C)Cc1ccc(Cl)cc1` (stereo unspecified): 1.1 (inactive). For the compound `CN1C2CCC1CC(OC(c1ccccc1)c1ccccc1N)C2` (stereo unspecified), the fold change permeability is 1.1 (inactive).

Regarding `NC(=O)COc1c(F)cc(SCCNS(=O)(=O)c2ccccc2)cc1F`, the fold change permeability is 0.9 (inactive). To `C=C(C)[C@H]1CN[C@H](C(=O)O)[C@H]1CC(=O)O` belongs 1.8 (active); to `CC(C)NP(=O)(NC(C)C)OP(=O)(NC(C)C)NC(C)C`, 1.1 (inactive); to `COc1ccccc1N1CCNCC1`, 0.9 (inactive).

As for `Clc1ccc(C(Cn2ccnc2)OCc2csc3c(Cl)cccc23)c(Cl)c1` (stereo unspecified), the fold change permeability is 1.2 (inactive).

Turning to `C=C(C)[C@H]1Cc2c(ccc3c2O[C@@H]2COc4cc(OC)c(OC)cc4[C@@H]2C3=O)O1`, the fold change permeability was 1.7 (active). The same measure for `CCCN(CCC)[C@@H]1CCc2cccc(O)c2C1`: 1.2 (inactive); for `C[N+]1(C)C2CCC1CC(OC(=O)C(CO)c1ccccc1)C2` (stereo unspecified): 1.1 (inactive); for `CC(Cc1ccc(OCC(=O)O)cc1)NCC(O)c1cccc(Cl)c1` (stereo unspecified): 1 (inactive).

On to `O=P(O)(O)C(O)(Cc1cnc2ccccn12)P(=O)(O)O`, for which the fold change permeability is 0.8 (inactive). To `N#Cc1ccc(N2CCN(C(=O)COc3ccc4[nH]cc(CCN)c4c3)CC2)cc1` belongs 1 (inactive). The same measure for `O=[N+]([O-])c1cc(O)c(O)c([N+](=O)[O-])c1`: 1 (inactive); for `CN1CC[C@@]2(C)c3cc(O)ccc3N(C)C12` (stereo partly specified): 1.3 (active); for `CCCN(CCC)C1CCc2cccc(O)c2C1` (stereo unspecified): 1 (inactive). The same measure for `NN=C(N)N`: 1.2 (inactive) and 1 (inactive); for `COc1cc2c(c(OC)c1OC)-c1ccc(SC)c(=O)cc1[C@@H](NC(C)=O)CC2`: 1.7 (active); for `CCCN1CCC[C@@H]2Cc3[nH]ncc3C[C@H]21`: 0.9 (inactive).
